The source of these data is PubChem BioAssay.

The structures appear in SMILES notation. The source made the active and inactive calls.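 How the source made its calls, unless noted: active means compound that reduces growth-factor-driven endothelial tube area in a mixed cell culture, no cutoff stated; inactive means the rest.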

The nature of assay [1]: Wnt pathway potentiators raising nuclear beta-catenin – imaging, WNT3A-conditioned medium, mouse C2C12, NPC library, primary screen (AID 1117326; in the data active means nuclear beta-catenin stimulation mostly above about 4.2%, no sharp cut-off; inactive means mostly below about 10%; further: reference of the scale not given here). The settings on record: stronger effect = higher value.
The nature of assay [2]: stimulators of insulin release from INS-1E, primary screen, cell-based, 5 mM glucose, NPC library (AID 1117329;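 active means compound raises insulin release from rat beta cells at 5 mM glucose, no numeric limit stated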; further: reference of the scale not given here). The conditions noted are these: rat INS-1E insulin secretion, at 10 µM, stronger effect = higher value.
Assay [3] in a line: growth inhibition of GSK3B-pretreated HCT116 cells – cell-based, CellTiter-Glo, 0.2 to 20 µM (AID 1117336;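 active means compounds lowering colon cancer cell viability after pretreatment blocking the GSK3B kinase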). The conditions noted are these: HCT116 viability after GSK3B inhibitor, at 20 µM, stronger effect = higher value. Background: Cellular ATP, detected with luciferase, serves as a proxy for viable cell number.
Assay [4] in a line: inhibition of endothelial tube formation, primary screen, imaging, VEGF stimulated, CD31 staining, tube area, NPC library (AID 1117340). The conditions noted are these: VEGF-stimulated ADSC/ECFC co-culture, at 10 µM, stronger effect = higher value.
Assay [5] in a line: GLP1 release stimulators, primary, NCI-H716, NPC library (AID 1117341;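 active means compound raises GLP1 secretion from the human gut endocrine cells, with no numeric limit stated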; further: reference of the scale not given here). The settings on record: NCI-H716 cells, at 10 µM, stronger effect = higher value.
The nature of assay [6]: HCT116 colon cancer cell growth inhibition, primary screen, CellTiter-Glo luminescence, NPC library (AID 1117342;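 active means compounds that lower survival of HCT116 colon cancer cells in the luminescence readout, no numeric limit stated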). The settings on record: at 20 µM (top of the series).
A short description of assay [7]: reduced SW480 viability measured with CellTiter-Glo, NPC library, primary (AID 1117343;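 active means compounds that lower viability of the colon cancer cells in the luminescence readout, with no numeric limit stated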). The conditions noted are these: CellTiter-Glo luminescence; at 20 µM (top of the series).
The nature of assay [8]: NPC library primary testing for decreased DLD-1 cell viability via CellTiter-Glo (AID 1117346;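 active means compounds that lower survival of DLD-1 colon cancer cells in the luminescence readout, no cutoff given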). The settings on record: DLD-1 viability, CellTiter-Glo luminescence; at 20 µM (top of the series).

`O=C(CCN1CCC(c2ccccc2)C1)c1ccc2c(c1)OCCO2` (stereo not given): the nuclear beta-catenin stimulation in assay [1] (at 10 µM) is 12.8% (inactive); in assay [1] (stimulation, at 2 µM) it was 0.5%. In addition, the insulin secretion stimulation in assay [2] is 0% (inactive). For the same molecule, the viability decrease in assay [3] was 11.6% (inactive). Further, the tube area decrease in assay [4] was 17% (active). Moreover, in assay [5], the GLP1 secretion stimulation is 1.4% (inactive). For the same molecule, the inhibition of viability in assay [6] is -10.2% (inactive). Moreover, the viability decrease (inhibition) was 158% (active) in assay [7] and 101% (active) in assay [8].
Take `CCCCOC(=O)CC(CC(=O)OCCCC)(OC(C)=O)C(=O)OCCCC`: the nuclear beta-catenin stimulation in assay [1] (at 10 µM) was -0.3% (inactive); in assay [1] (stimulation, at 2 µM), 0.1%. Also, in assay [2], the insulin secretion stimulation was 6.2% (inactive). Further, the viability decrease in assay [3] is 30.4% (inactive). Also, the tube area decrease in assay [4] was 2.1% (inactive). The GLP1 secretion stimulation in assay [5] is 0.1% (inactive). Also, the inhibition of viability in assay [6] is 25.9% (inactive). Further, the viability decrease (inhibition) in assay [7] was 62.1% (active); in assay [8], 26.9% (inactive).
As to `CCOc1ncc(F)c(=O)[nH]1`, the nuclear beta-catenin stimulation is -1% (inactive) in assay [1] (at 10 µM) and -1.1% in assay [1] (stimulation, at 2 µM). Moreover, in assay [2], the insulin secretion stimulation was 2.9% (inactive). In addition, the viability decrease in assay [3] was 0.7% (inactive). Also, the tube area decrease in assay [4] is 0.1% (inactive). Besides, the GLP1 secretion stimulation in assay [5] was 2.1% (inactive). Further, the inhibition of viability in assay [6] is 2.4% (inactive). Also, the viability decrease (inhibition) in assay [7] was 3% (inactive); in assay [8], -4.2% (inactive).
In the case of `CCOc1cc(OCC)c(C(=O)CCC(=O)O)cc1OCC`, the nuclear beta-catenin stimulation in assay [1] (at 10 µM) is -1.4% (inactive); in assay [1] (stimulation, at 2 µM), 0.2%. Further, the insulin secretion stimulation in assay [2] was 0.5% (inactive). Further, in assay [3], the viability decrease is -11.3% (inactive). Besides, the tube area decrease in assay [4] was 3.4% (inactive). The GLP1 secretion stimulation in assay [5] was -1.3% (inactive). In assay [6], the inhibition of viability is 11.4% (inactive). Also, the viability decrease (inhibition) in assay [7] is 0.4% (inactive); in assay [8] it was 3.7% (inactive).
Take `O=C1CC[C@H](C(=O)N2CCCCC2)N1`: the nuclear beta-catenin stimulation is 1.7% (inactive) in assay [1] (at 10 µM) and 1% in assay [1] (stimulation, at 2 µM). Besides, the insulin secretion stimulation in assay [2] was 0.8% (inactive). Further, the viability decrease in assay [3] was 8.8% (inactive). Further, in assay [4], the tube area decrease is 87.3% (active). Also, the GLP1 secretion stimulation in assay [5] is 0.9% (inactive). Also, the inhibition of viability in assay [6] is 0.8% (inactive). Further, the viability decrease (inhibition) was -22% (inactive) in assay [7] and 0.1% (inactive) in assay [8].
`N=C(N)c1ccc(OCCCOc2ccc(C(=N)N)cc2)cc1`: the nuclear beta-catenin stimulation in assay [1] (at 10 µM) was -2.3% (inactive); in assay [1] (stimulation, at 2 µM) it was -0.9%. The insulin secretion stimulation in assay [2] is 2.7% (inactive). Besides, the viability decrease in assay [3] is -29.9% (inactive). The tube area decrease in assay [4] is -17.1% (inactive). Further, the GLP1 secretion stimulation in assay [5] is -1.7% (inactive). For the same molecule, the inhibition of viability in assay [6] was 7.1% (inactive). The viability decrease (inhibition) in assay [7] was 9.5% (inactive); in assay [8] it was -2.6% (inactive).
As for `CCCC(=O)O[C@]1(C(=O)CCl)[C@@H](C)C[C@H]2[C@@H]3CCC4=CC(=O)C=C[C@]4(C)[C@@]3(F)C(=O)C[C@@]21C`, the nuclear beta-catenin stimulation is 3.8% (inactive) in assay [1] (at 10 µM) and -0.1% in assay [1] (stimulation, at 2 µM). In addition, the insulin secretion stimulation in assay [2] was 3% (inactive). Also, the viability decrease in assay [3] was 0.4% (inactive). Moreover, in assay [4], the tube area decrease is 36.7% (inactive). Further, in assay [5], the GLP1 secretion stimulation is -0.4% (inactive). In assay [6], the inhibition of viability is 70.5% (active). The viability decrease (inhibition) is 99.8% (active) in assay [7] and 47% (inactive) in assay [8].
On to `COc1ccc2c(c1)c(CC(=O)OC/C=C(\C)CC/C=C(\C)CCC=C(C)C)c(C)n2C(=O)c1ccc(Cl)cc1`, for which the nuclear beta-catenin stimulation was 2.2% (inactive) in assay [1] (at 10 µM) and 3% in assay [1] (stimulation, at 2 µM). Further, in assay [2], the insulin secretion stimulation was 2.1% (inactive). In addition, in assay [3], the viability decrease is -16.7% (inactive). Moreover, the tube area decrease in assay [4] was 5.1% (inactive). For the same molecule, in assay [5], the GLP1 secretion stimulation was -2.8% (inactive). Also, in assay [6], the inhibition of viability is 4.5% (inactive). Further, the viability decrease (inhibition) is 8.2% (inactive) in assay [7] and -1.2% (inactive) in assay [8].
On to `NC(Cc1ccc([N+](=O)[O-])cc1)C(=O)O` (stereo not given), for which the nuclear beta-catenin stimulation in assay [1] (at 10 µM) was -0.2% (inactive); in assay [1] (stimulation, at 2 µM), 0%. The insulin secretion stimulation in assay [2] is -0.8% (inactive). Besides, in assay [3], the viability decrease is -7.7% (inactive). In addition, in assay [4], the tube area decrease is -16.5% (inactive). The GLP1 secretion stimulation in assay [5] was -0.7% (inactive). In addition, in assay [6], the inhibition of viability was -2.8% (inactive). The viability decrease (inhibition) is -1.7% (inactive) in assay [7] and -20.4% (inactive) in assay [8].
`N[C@H]1CN(c2c(F)cc3c(=O)c(C(=O)O)cn(C4C[C@@H]4F)c3c2Cl)CC12CC2` (stereo not given in full): the nuclear beta-catenin stimulation in assay [1] (at 10 µM) was 0.1% (inactive); in assay [1] (stimulation, at 2 µM) it was 1.9%. The insulin secretion stimulation in assay [2] is 0.95% (inactive). Further, the viability decrease in assay [3] was 40.5% (inactive). Further, the tube area decrease in assay [4] was -10.7% (inactive). Moreover, in assay [5], the GLP1 secretion stimulation is -1.5% (inactive). For the same molecule, the inhibition of viability in assay [6] is 34.3% (inactive). In addition, the viability decrease (inhibition) in assay [7] was 54.7% (active); in assay [8] it was -9.6% (inactive).
Consider `CCCSS/C(CCO)=C(\C)N(C=O)Cc1cnc(C)nc1N`, for which the nuclear beta-catenin stimulation in assay [1] (at 10 µM) is -1.4% (inactive); in assay [1] (stimulation, at 2 µM) it was -0.7%. In addition, the insulin secretion stimulation in assay [2] is 10.2% (inactive). In addition, the viability decrease in assay [3] is 33.3% (inactive). The tube area decrease in assay [4] is 55.3% (active). Moreover, the GLP1 secretion stimulation in assay [5] was -4.8% (inactive). The inhibition of viability in assay [6] was 19.1% (inactive). Further, the results for the viability decrease (inhibition) in assay [7] and in assay [8] were 45.4% (inactive) and 65.6% (active), respectively.
Take `CC(=O)Nc1ccc(/C=N/NC(N)=S)cc1`: the nuclear beta-catenin stimulation in assay [1] (at 10 µM) is 0.3% (inactive); in assay [1] (stimulation, at 2 µM), 0.5%. In assay [2], the insulin secretion stimulation is -2.3% (inactive). Further, in assay [3], the viability decrease is -4.65% (inactive). The tube area decrease in assay [4] is -8.1% (inactive). For the same molecule, in assay [5], the GLP1 secretion stimulation was 4.3% (inactive). In addition, in assay [6], the inhibition of viability is 13.3% (inactive). Also, the viability decrease (inhibition) in assay [7] was 13% (inactive); in assay [8], -1.8% (inactive).
Take `CC(CSC(=O)c1ccccc1)C(=O)N1C[C@@H](Sc2ccccc2)C[C@H]1C(=O)O` (stereo not given in full): the nuclear beta-catenin stimulation in assay [1] (at 10 µM) was -1% (inactive); in assay [1] (stimulation, at 2 µM) it was -0.2%. For the same molecule, in assay [2], the insulin secretion stimulation is 6.4% (inactive). Also, in assay [3], the viability decrease is -18.3% (inactive). Also, in assay [4], the tube area decrease was -27% (inactive). In assay [5], the GLP1 secretion stimulation is -4% (inactive). Moreover, the inhibition of viability in assay [6] is 6.5% (inactive). The values for the viability decrease (inhibition) in assay [7] and in assay [8] were 47.6% (inactive) and 27.7% (inactive), respectively.
As for `Cc1c(C)c2c(c(C)c1OC(=O)CCC(=O)O)CC[C@@](C)(CCC[C@H](C)CCC[C@H](C)CCCC(C)C)O2`, the nuclear beta-catenin stimulation in assay [1] (at 10 µM) was -0.9% (inactive); in assay [1] (stimulation, at 2 µM) it was -0.6%. Moreover, the insulin secretion stimulation in assay [2] was 2.6% (inactive). Moreover, the viability decrease in assay [3] is 36.4% (inactive). Besides, the tube area decrease in assay [4] is 61.9% (active). In addition, the GLP1 secretion stimulation in assay [5] was -3.2% (inactive). Further, in assay [6], the inhibition of viability is 54.9% (active). Besides, the viability decrease (inhibition) in assay [7] was 75% (active); in assay [8], 66% (active).
Turning to `CC(C)(C)C(=O)OCOC(=O)C1N2C(=O)CC2S(=O)(=O)C1(C)C` (stereo not given), the nuclear beta-catenin stimulation in assay [1] (at 10 µM) is -1.1% (inactive); in assay [1] (stimulation, at 2 µM), 1%. In addition, in assay [2], the insulin secretion stimulation is 1.4% (inactive). For the same molecule, the viability decrease in assay [3] was 10.9% (inactive). The tube area decrease in assay [4] was -21.6% (inactive). In addition, in assay [5], the GLP1 secretion stimulation is -1.3% (inactive). Moreover, the inhibition of viability in assay [6] is -4.1% (inactive). For the same molecule, the viability decrease (inhibition) in assay [7] was -22.3% (inactive); in assay [8], 4% (inactive).
